Experimental data taken from PubChem BioAssay.
Calls of active or inactive are those of the source.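 Rule for the calls, unless noted: active = fluorescence slope higher than the sample average by over 3 SD (cut at about -0.22 in these data, passing the limit was not always enough); inactive = the rest.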

What was measured:
[1] = inhibitors of TNFa-induced NFkB p65 translocation, primary screen, imaging, HUVEC, MLSMR starter and 10KST1 sets (AID 438;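 active = inhibition above 20% together with a positive visual image hit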;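 note: compound added about 3h40 before a 20 min TNFalpha stimulation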;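 for inhibition: signal is the nuclear over cytoplasmic p65 intensity ratio per well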); details: HUVEC TNFa-induced p65 nuclear translocation; cell count: measured here: nuclei count (cytotoxicity indicator), at 2.08 µM; inhibition: at 2 µM, stronger effect = higher value, 0% TNFa-plus-vehicle, 100% no-TNFa wells
[2] = reduction of polyQ htt aggregates in cells – imaging, exon1htt(103Q)mCFP cells, high-content imaging, primary screen (AID 483;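 active = visual image review flags a hit and inhibition of aggregation exceeds 20%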;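 note: compound exposure lasted 3 days before fixation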;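 for nuclei count: percent of the per-plate median nuclei count of sample wells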); details: exon1htt(103Q)mCFP cell line, aggregate imaging, at 2 µM; inhibition of aggregation: stronger effect = higher value; nuclei count: measured here: cell count, toxicity
[3] = endothelial E-selectin expression blockers – imaging, HUVEC, immunofluorescence, MLSMR starter and 10KST1 sets, primary screen (AID 487;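 active = visually confirmed hit in the image check and inhibition above 20%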;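 for inhibition: signal is fraction of cell area covered by stained E-selectin grains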;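 for nuclei count: 100% = median nuclei count of all wells on the same plate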); details: HUVEC TNFalpha-induced E-selectin immunofluorescence imaging, at 2 µM; inhibition: stronger effect = higher value; nuclei count: measured here: cell number, toxicity
[4] = target: Voltage-gated potassium channel subunit beta-2 (Rattus norvegicus) (UniProt P62483); assay: inhibitors of rat Kvbeta2 reductase activity – biochemical, NADPH fluorescence, primary screen (AID 622); details: recombinant KvBeta, 4-cyanobenzaldehyde reduction, at 10 µM, stronger effect = higher value;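 note: slope of raw intensity against log time taken from 70 to 1610 s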
[5] = target: Voltage-gated potassium channel subunit beta-2 (Rattus norvegicus) (UniProt P62483); assay: enhancers of rat Kvbeta2 NADPH turnover – biochemical, NADPH fluorescence, primary screen (AID 623;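 active = NADPH fluorescence slope more negative than the mean of all samples by about 3 SD, 99.7% confidence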;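 note: fluorescence intensity change per second fitted from 20 to 320 s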); details: Recombinant KvBeta, NADPH fluorescence decrease slope, 10 min; at 10 µM; stronger effect = lower value
[6] = target: Alpha-2C adrenergic receptor (Homo sapiens) (UniProt P18825); assay: compounds altering alpha2C-coupled GIRK flux – cell-based, HEK293 alpha2C/GIRK1/2, thallium flux, primary screen (AID 624;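 active = fluorescence slope after compound addition differing from the mean of all screened samples at 99.7% confidence, in either direction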;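 note: slope of fluorescence ratio to pre-addition baseline per second over 15 to 24 s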); details: thallium flux BTC fluorescence, at 10 µM, actives lie on both sides
[7] = blockers of RIG-like receptor reporter activation – cell-based, Sendai virus stimulus, luciferase, 10K MLSCN set, TLR/RLR signaling modifier project, primary screen (AID 602276;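 active = inhibition at or above 50% at 10 µM; inactive = inhibition below 50%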;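 note: firefly luciferase from ISG56 promoter only with Renilla not read in this screen; 0% = Sendai virus plus DMSO and 100% = medium plus DMSO without virus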); details: HEK293 RL24 IRF3 luciferase reporter, at 10 µM, stronger effect = higher value
[8] = TLR3 IRF3 reporter activation blockers – cell-based, poly I:C stimulus, luciferase, 10K MLSCN set, primary screen (AID 602277;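 active = inhibition of the reporter signal at or above 50%; inactive = inhibition below 50%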); details: HEK293-TLR3 RL24 IRF3 luciferase reporter, at 10 µM, stronger effect = higher value

Chain of Voltage-gated potassium channel subunit beta-2 (Rattus norvegicus) (P62483 whole entry, looked up): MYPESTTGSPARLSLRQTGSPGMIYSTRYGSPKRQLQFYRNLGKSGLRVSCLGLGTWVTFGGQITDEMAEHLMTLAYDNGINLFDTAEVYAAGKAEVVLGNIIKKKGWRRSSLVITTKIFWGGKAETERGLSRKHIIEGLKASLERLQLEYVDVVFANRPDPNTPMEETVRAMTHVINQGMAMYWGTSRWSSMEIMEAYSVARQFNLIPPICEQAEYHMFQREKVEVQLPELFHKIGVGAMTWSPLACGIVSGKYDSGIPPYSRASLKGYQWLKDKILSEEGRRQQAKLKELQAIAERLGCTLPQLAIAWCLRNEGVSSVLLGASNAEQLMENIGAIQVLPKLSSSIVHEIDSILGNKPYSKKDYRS
Chain of Alpha-2C adrenergic receptor (Homo sapiens) (P18825 whole entry, looked up): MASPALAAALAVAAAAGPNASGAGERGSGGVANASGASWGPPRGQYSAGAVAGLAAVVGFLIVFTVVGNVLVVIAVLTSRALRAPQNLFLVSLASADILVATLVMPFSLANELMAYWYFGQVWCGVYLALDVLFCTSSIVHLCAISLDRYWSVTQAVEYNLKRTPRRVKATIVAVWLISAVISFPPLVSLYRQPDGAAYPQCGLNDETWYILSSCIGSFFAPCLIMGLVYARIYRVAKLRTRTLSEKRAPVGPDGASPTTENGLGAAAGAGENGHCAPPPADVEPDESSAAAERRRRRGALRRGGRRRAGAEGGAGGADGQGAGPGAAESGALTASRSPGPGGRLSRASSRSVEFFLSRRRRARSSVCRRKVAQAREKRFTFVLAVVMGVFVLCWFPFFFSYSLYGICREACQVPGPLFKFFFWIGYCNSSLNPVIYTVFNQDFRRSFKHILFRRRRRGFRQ

Structure (SMILES) | cell count [1] | inhibition [1] | inhibition of aggregation [2] | nuclei count [2] [%] | inhibition [3] | nuclei count [3] [%] | fluorescence slope [4] | NADPH fluorescence slope [5] | slope [6] | inhibition [7] | inhibition [8]
CCOc1ccc(-c2nnc(N)s2)cc1 | 432 | -3.8% (inactive) | 29.9% (inactive) | 61.4 | -8.1% (inactive) | 90.5 | -0.493 (inactive) | -0.000137 (inactive) | 0.00563 (inactive) | -27% (inactive) | -78.8% (inactive)
Cn1cc(CN2CCc3ccccc3C2)c2ccccc21 | 361 | -12.1% (inactive) | -6.2% (inactive) | 146 | -62.7% (inactive) | 110 | -0.408 (inactive) | -0.000148 (inactive) | 0.00535 (inactive) | 20.8% (inactive) | 37.6% (inactive)
Fc1ccc(C(c2nnnn2Cc2ccco2)N2CCN(C3CCCCC3)CC2)cc1 (centres undefined) | 297 | -3.3% (inactive) | 11.4% (inactive) | 98 | -98.2% (inactive) | 130 | -0.552 (inactive) | 3.4e-05 (inactive) | 0.00429 (inactive) | -10.1% (inactive) | -16.4% (inactive)
Cc1c(C(=O)Nc2cnccn2)oc2ccccc12 | 370 | 7.3% (inactive) | 7.5% (inactive) | 95.3 | -97.6% (inactive) | 108 | -0.371 (inactive) | 4.4e-05 (inactive) | 0.00977 (inactive) | 0.764% (inactive) | -4.49% (inactive)
O=C(Cn1ccc2ccccc2c1=O)Nc1ccc2c(c1)OCO2 | 231 | -1.8% (inactive) | 1% (inactive) | 103 | 0% (inactive) | 91.4 | -0.602 (inactive) | -4.5e-05 (inactive) | 0.00747 (inactive) | 0.207% (inactive) | -4.72% (inactive)
C=CCN1C(=O)C2(C(C#N)=C(N)Oc3n[nH]c(CCC)c32)c2ccccc21 (centres undefined) | 389 | 3.2% (inactive) | -32.8% (inactive) | 95.3 | -37.6% (inactive) | 114 | -0.625 (inactive) | -3.8e-05 (inactive) | 0.00735 (inactive) | 11.3% (inactive) | 16.8% (inactive)
CCCCOc1ccc(S(=O)(=O)n2c(C)nc3ccccc32)cc1 | 445 | -1.5% (inactive) | -1.2% (inactive) | 102 | -286% (inactive) | 113 | -0.387 (inactive) | 1.3e-05 (inactive) | 0.00302 (inactive) | 9.07% (inactive) | 16.6% (inactive)
Cc1ccc2[nH]c(=O)c(CN(Cc3ccc4c(c3)OCO4)Cc3nnnn3Cc3ccco3)cc2c1 | 638 | 2.2% (inactive) | -15.3% (inactive) | 94.1 | -74.1% (inactive) | 122 | -0.622 (inactive) | -7e-06 (inactive) | 0.00625 (inactive) | 9.33% (inactive) | 12.2% (inactive)
Cc1cc(C)cc(NC(=O)CCNS(=O)(=O)c2ccc3c(c2)oc(=O)n3C)c1 | 755 | -14.1% (inactive) | -14.6% (inactive) | 120 | -79.9% (inactive) | 100 | -0.601 (inactive) | -3.2e-05 (inactive) | 0.00584 (inactive) | 20.7% (inactive) | 22.7% (inactive)
CCc1nc2scc(-c3ccccc3)c2c(=O)n1N | 414 | 10.9% (inactive) | 0% (inactive) | 98.5 | -361% (inactive) | 142 | -0.437 (inactive) | 6.4e-05 (inactive) | 0.00592 (inactive) | -8.38% (inactive) | -30.6% (inactive)
COc1ccc(C(=O)Nc2nncs2)c(OC)c1 | 746 | 7.5% (inactive) | -7.4% (inactive) | 27 | -98.6% (inactive) | 111 | -0.631 (inactive) | 3.8e-06 (inactive) | 0.00588 (inactive) | -22.9% (inactive) | -48.7% (inactive)
CCOC(=O)c1[nH]c(CSc2nnc(-c3ccncc3)n2CCOC)c(C(=O)OCC)c1C | 368 | 1.1% (inactive) | -5.7% (inactive) | 107 | -89.1% (inactive) | 127 | -0.486 (inactive) | 1.9e-05 (inactive) | 0.00635 (inactive) | 8.8% (inactive) | 11.1% (inactive)
CCc1nc(SCc2cc(Cl)ccc2OC)n[nH]1 | 661 | 8.7% (inactive) | -8.3% (inactive) | 95.5 | -47.4% (inactive) | 103 | -0.36 (inactive) | -6.3e-05 (inactive) | 0.00554 (inactive) | -11.3% (inactive) | -22.3% (inactive)
O=C(c1ccc2nc(N3CCOCC3)sc2c1)N1CCCC1 | 708 | -11.2% (inactive) | 6% (inactive) | 62.7 | -70.6% (inactive) | 116 | -0.564 (inactive) | -2.7e-05 (inactive) | 0.00689 (inactive) | 3.55% (inactive) | 3.65% (inactive)
COc1ccc(C(=O)Cn2nnc(-c3cccs3)n2)cc1 | 368 | -7% (inactive) | 27.6% (inactive) | 89.5 | -0.6% (inactive) | 100 | -0.407 (inactive) | -4.9e-05 (inactive) | 0.00512 (inactive) | -2.35% (inactive) | -30.5% (inactive)
O=C1CN(c2nc3ccccc3n3cnnc23)CC(=O)N1CCc1ccccc1 | 662 | 10% (inactive) | -13% (inactive) | 112 | -66% (inactive) | 116 | -0.588 (inactive) | -6.3e-05 (inactive) | 0.00474 (inactive) | 6.8% (inactive) | 9.78% (inactive)
Cc1ccc(NC(=O)CSc2nnc(Cc3cccn3C)n2-c2ccc(F)cc2)cc1 | 562 | 12.9% (inactive) | -6.4% (inactive) | 98.7 | -118% (inactive) | 91.3 | -0.586 (inactive) | -2.1e-06 (inactive) | 0.00658 (inactive) | 8.62% (inactive) | 23.7% (inactive)
S=c1[nH]nc(Cc2ccccc2)n1Cc1ccco1 | 769 | -8% (inactive) | 3% (inactive) | 101 | -2.6% (inactive) | 102 | -0.499 (inactive) | -7e-05 (inactive) | 0.00544 (inactive) | 5.02% (inactive) | 9.76% (inactive)
c1ccc2c(c1)CC(N1CCCCC1)c1ccccc1N2 (centres undefined) | 631 | -6.3% (inactive) | 10.2% (inactive) | 107 | -26.5% (inactive) | 83.5 | -0.41 (inactive) | -0.000142 (inactive) | 0.00466 (inactive) | 10.1% (inactive) | 24.1% (inactive)
